# Results published in PubChem BioAssay AID590 (National Center for Advancing Translational Sciences (NCATS), 2007).
# About 6,500 (11%) of roughly 59,000 compounds were called active. About 15% were inconclusive and are not listed. Rule as the data show it: active = max dye-equivalent concentration above about 10 nM; inconclusive = mostly about 1.1 nM to 9.6 nM; inactive = weaker than that. Many of the other results were omitted from the sample, so actives are more common in it than they were.
# Test: qHTS Assay for Spectroscopic Profiling in A350 Spectral Region
# Details: Compound autofluorescence, 340/450 nm, Alexa 350 dye-equivalents; stronger effect = higher value
row,SMILES,max dye-equivalent concentration
1,Cn1c(=O)c2c(ncn2CC(=O)N2CCN(c3ccccc3)CC2)n(C)c1=O,inactive
2,CCc1nc2ccccc2n(CCOCCOCCn2c(=O)c(CC)nc3ccccc32)c1=O,45 nM (active)
3,CCN(CC)c1ccc(C(=O)OCC(=O)c2ccco2)cc1,inactive
4,CCOC(=O)c1cc(C)sc1NC(=O)C1CCC1,inactive
5,Cc1cc(N2CCCC2)n2nc(C)c(-c3ccccc3)c2n1,220 nM (active)
6,COC(=O)c1ccc(NC(=O)C(C)N2C(=O)c3ccccc3C2=O)cc1 (stereo not drawn),inactive
7,Cc1ccc(C(=O)NC2CCN(C(=O)N3CCOCC3)CC2)cc1,inactive
8,Cc1nnc(SCC(N)=O)n1CC1CCCO1 (stereo not drawn),inactive
9,Cn1c(=O)cc(SCC(=O)N2CCN(C(=O)c3ccco3)CC2)c2ccccc21,inactive
10,Cc1cccc(N=C2NC(=O)CS2)c1C,inactive
11,O=C(COC(=O)C12CC3CC(CC(C3)C1)C2)NCc1ccco1,16 nM (active)
12,Fc1ccccc1OCCSc1nc2ccccc2o1,inactive
13,Cc1cc(C)c2c(n1)nn1c(N3CCOCC3)cc(C)nc21,7500 nM (active)
14,O=C(CSc1nnc(-c2cccs2)n1Cc1ccco1)c1ccc2c(c1)OCO2,inactive
15,CCOC(=O)CSc1nnc(CNC(=O)c2ccco2)n1-c1ccc(F)cc1,inactive
16,O=C(Nc1ccon1)c1cccc(Cl)c1,inactive
17,Cc1cccc(CNc2ccnc(-c3cccnc3)n2)c1,inactive
18,Fc1ccc(Cn2nnnc2C(c2cccs2)N2CCCCCC2)cc1 (stereo not drawn),inactive
19,CC(=O)N1CCN(c2ccc(NCc3ccc(C(C)C)cc3)cc2)CC1,inactive
20,COc1ccc(N2CCN(C3CC(=O)N(c4ccc5c(c4)OCCO5)C3=O)CC2)cc1 (stereo not drawn),inactive
21,COc1ccccc1-n1cnc2cc(NS(=O)(=O)c3ccccc3)ccc21,inactive
22,COc1ccccc1OCCC(=O)OCC(=O)NC(=O)NC(C)(C)C,inactive

row,SMILES,max dye-equivalent concentration
1,C[C@H]1O[C@@H](CC(=O)O)Cc2c1c(O)c1c(O)cc(-c3cc(=O)c4c(=O)c5c(c(=O)c=4c3=O)C[C@H](CC(=O)O)O[C@@H]5C)c(O)c1c2O,inactive
2,CCc1nnc(NC(=O)CSc2nnc(Cc3ccccc3)n2-c2ccc(OC)cc2)s1,inactive
3,C=CCn1c(COc2ccccc2F)nnc1SCC(=O)N1CC(=O)Nc2ccccc21,inactive
4,O=C(CSc1nnc(-c2cnccn2)n1Cc1ccco1)c1ccc(Cl)c(Cl)c1,inactive
5,CCOc1ccccc1NC(=O)CCN1CCN(S(=O)(=O)c2ccc(OC)cc2)CC1,inactive
6,Cc1ccc(C(=O)Nc2nnc(-c3cccs3)s2)cc1C,72 nM (active)
7,CC(C)CCNC(=O)C1CCCN(S(=O)(=O)c2ccc(F)cc2)C1 (stereo not drawn),inactive
8,COc1ccc(C(=O)CSc2nnc(COc3ccccc3)n2Cc2ccco2)cc1,inactive
9,CCCC(=O)Nc1ccc(Cl)c(NC(=O)c2ccc(Br)o2)c1,inactive
10,CNC(=O)c1nnn(-c2ccccc2)c1C(=O)NC,inactive
11,CC(=O)Nc1cccc2c1[n+]([O-])c(C)c(C)[n+]2[O-],inactive
12,CC(=O)/C(=N\N=C(N)N)c1ccccc1,inactive
13,O=C(c1cnccn1)N1CCC2(CCN(Cc3cc(C(F)(F)F)cc(C(F)(F)F)c3)CC2)CC1,inactive
14,Fc1ccccc1CCNc1nnnn1-c1ccccc1,inactive
15,COc1cccc(-c2nc(Nc3ccncc3)c3ccccc3n2)c1,inactive
16,CC(Sc1nncn1C)C(=O)Nc1ccccc1-c1ccccc1 (stereo not drawn),inactive
17,Cc1c(C(=O)OCc2cc(=O)n3cc(Br)ccc3n2)oc2ccccc12,inactive
18,Cc1ccc(S(=O)(=O)NC(=O)NN2C[C@H]3CCC[C@@H]3C2)cc1,inactive
19,CCOC(=O)c1c(C)oc2ccc(OCC(=O)N(CC)CC)cc12,inactive
20,COc1ccc(S(=O)(=O)N2CCCCC2)cc1Br,inactive
21,CCCOC(=O)C1=C(C)NC2=C(C(=O)C(C(=O)OC)C(C)C2)C1c1ccc(N(C)C)cc1 (stereo not drawn),22 nM (active)
22,Cc1cc(C)nc(-n2nc(C)cc2NC(=O)c2ccc(Br)o2)n1,inactive

row,SMILES,max dye-equivalent concentration
1,COCCCNC(=O)c1ccc2c(c1)ncn2-c1ccccc1OC,inactive
2,CCCn1c(=NC(C)=O)c(C(=O)OCC)cc2c(=O)n3ccccc3nc21,4900 nM (active)
3,Cc1ccc(C(=O)O)cc1S(=O)(=O)NCC1CCCO1 (stereo not drawn),inactive
4,Cc1ccc(C)c(NC(=O)C2CC(=O)N(C(C)C)C2)c1 (stereo not drawn),inactive
5,COc1ccc(OCC(=O)N2CCN(C(=O)COc3ccccc3)CC2)cc1,inactive
6,O=c1[nH]c(=O)c2nc3ccccc3nc2[nH]1,200 nM (active)
7,CCOc1cc(-c2noc(CCC(=O)N3CCOCC3)n2)ccc1OC,inactive
8,COc1ccc2[nH]c(=O)c(-c3noc(-c4ccc(F)cc4)n3)cc2c1,14 nM (active)
9,CCOC(=O)CNC(=O)CSc1nnc(COc2ccc(Cl)cc2)n1CC,inactive
10,O=C(CSc1nc2[nH]ncc2c(=O)n1-c1ccccc1)N1CCCc2ccccc21,inactive
11,CCOC(=O)CC1=CC(=O)Nc2ccccc2N1,inactive
12,C=CCn1c2ccccc2c2nnc(SC(CC)C(=O)Nc3nc(C)c(C(=O)OCC)s3)nc21 (stereo not drawn),56 nM (active)
13,N#Cc1cccc(NC(=O)CCC2CCCC2)c1,inactive
14,COCCn1nnnc1C(c1cc2ccc(OC)cc2[nH]c1=O)N1CCc2ccccc2C1 (stereo not drawn),18 nM (active)
15,CN1C(=O)c2ccc(NC(=O)C3CCCCC3)cc2C1=O,320 nM (active)
16,Cc1cccc(-c2noc(-c3ccc(F)cc3)n2)c1,inactive
17,O=C(Nc1ccc(Cl)cn1)Nc1cccs1,inactive
18,CCC(C(=O)NC1CCCC1)N(C(=O)c1snc(C(N)=O)c1N)c1ccc2c(c1)OCCO2 (stereo not drawn),inactive
19,O=C(CC(NS(=O)(=O)c1ccc(Cl)cc1)c1ccco1)NC1CCCC1 (stereo not drawn),inactive
20,O=C(CC1OC(=O)c2ccccc21)NC1CCCCC1 (stereo not drawn),inactive
21,Cn1cc(-c2nc3cnc(N4CCNCC4)nc3n(CCc3ccccc3)c2=O)c2ccccc21,inactive
22,CCOC(=O)c1c(CN2CCOCC2)n(-c2ccccc2)c2ccc(O)cc12,inactive

row,SMILES,max dye-equivalent concentration
1,CC(C)(C)NCC[C@@H](O)c1cc(C(F)(F)F)nc2c(C(F)(F)F)cccc12,inactive
2,O=C(OCC(=O)N1CCCC1)c1ccco1,inactive
3,CC(=O)N1CCC(C(=O)Nc2nc(-c3ccccc3)ns2)CC1,1700 nM (active)
4,CCc1c(C)nc(N2CCN(Cc3ccccc3)CC2)[nH]c1=O,inactive
5,CN1CCN(c2ncc3nc(-c4ccc(Cl)cc4)c(=O)n(-c4ccccc4)c3n2)CC1,53 nM (active)
6,O=C(c1ccco1)N1CCC[C@@]2(CCN(c3ccccc3)C2)C1,inactive
7,Cc1nc(N2CCN(c3ncccn3)CC2)c2oc3ccccc3c2n1,inactive
8,Cc1ccc(N2CCN(c3ccc(C)cc3)C2c2ccccn2)cc1,inactive
9,CC1(N2CCOCC2)CC2(O)C(=[N+]1[O-])CCc1nonc12 (stereo not drawn),inactive
10,CCOC(=O)c1cc(-c2nnc(-c3cc(OC)c(OC)c(OC)c3)o2)c(C)nc1C,18 nM (active)
11,O=S(=O)(NCCOc1cccc2cccnc12)c1ccc(F)cc1,inactive
12,CCOc1ccccc1-n1c(SCC(=O)N2CCCC2)nnc1-c1ccoc1C,inactive
13,CCCc1cc(=O)n2[nH]c(SCc3ccccc3)nc2n1,inactive
14,c1cc(-n2cnnn2)ccc1NC1=NCCC1,inactive
15,O=C(NC1CCCCC1)C1c2ccccc2C(=O)N1Cc1ccco1 (stereo not drawn),inactive
16,CCOC(=O)c1cc2n(c1N)-c1ccccc1C2=O,inactive
17,Cn1cccc1C(=O)N1CCC[C@@]2(CCN(Cc3nccs3)C2)C1,inactive
18,c1nc(COc2nsnc2N2CCOCC2)cs1,inactive
19,COc1ccc2oc(=O)c(C(=O)N3CCCc4ccccc43)cc2c1,inactive
20,O=C(Nc1nsc(-c2ccccc2)n1)c1ccncc1,inactive
21,O=C(CCC(=O)c1cccs1)NCc1ccccc1,inactive
22,Cc1nnc(N(Cc2ccco2)C(=O)c2ccno2)s1,inactive

row,SMILES,max dye-equivalent concentration
1,Cc1cc(C)c2c(n1)nn1c(-n3ccnc3)cc(C)nc21,260 nM (active)
2,Cc1cc(C)c2c(c1)c(C)cc1nnc(SCC(=O)NCc3ccco3)n12,inactive
3,Cc1nc2ccccc2cc1O,2500 nM (active)
4,CNC(=O)c1cc2c(ccc3ccccc32)oc1=N,11000 nM (active)
5,CCOC(=O)N1CCC(O)(c2cc(C)c(C)cc2C)CC1,inactive
6,CCOC(=O)N1CCN(C(=O)c2n[nH]c(=O)c3ccccc23)CC1,inactive
7,Cc1ccc(S(=O)(=O)N2CCOCC2)cc1C(=O)NCc1ccc(F)cc1,inactive
8,CC(C)(C)n1nnnc1C(c1ccc2ncccc2c1)N1CCSCC1 (stereo not drawn),inactive
9,CCn1ccnc1C[C@@H]1COc2ccccc2O1,inactive
10,O=C(O)/C(=C/c1c(C(=O)O)[nH]c2cc(Cl)cc(Cl)c12)c1ccccc1,inactive
11,O=C(NCCCCO)C(F)(F)C(F)(F)C(F)(F)C(=O)NCCCCO,inactive
12,CC(C)C(NC(=O)OCc1ccccc1)C(=O)OCC(=O)N1C(C)CCCC1C (stereo not drawn),48 nM (active)
13,Cc1csc(NC(=O)NC2(C(F)(F)F)Oc3ccccc3O2)n1,100 nM (active)
14,Cc1cc(C)n2nc(C(=O)Oc3ccc4c(c3)OCO4)nc2n1,inactive
15,CCNc1nc(NCC)nc(N(C)n2cnnc2)n1,inactive
16,Cc1cc(NC(=O)COn2nnc3ccccc32)no1,inactive
17,CCOC(=O)c1c(NC(=O)CSc2nnc(Cc3csc(N)n3)n2C)sc(C)c1C,inactive
18,CCCCn1c(SCC(=O)NCC2CCCO2)nc2ccc(N3CCOCC3)cc2c1=O (stereo not drawn),71 nM (active)
19,O=C(NCc1cccnc1)c1cn(-c2ccccc2)nc1-c1cccs1,inactive
20,Cc1ccc(C(=O)OCC(=O)NCc2ccc3c(c2)OCO3)s1,inactive
